Rows were chosen to be rich in hits. Some 11% of all compounds tested hit in one or more screens of this group.
HP1b chromo inh: HP1-beta chromodomain-methylated histone interaction inhibition; hit rate 0.56% among 390,000; Potency, µM (top dose mostly 114 µM), for inactives: at the top dose activity change, negative = inhibition, most hits filed as inhibitors; AlphaScreen HP1-beta / biotin-H3K9me3 peptide binding; P83916; also: nearly all actives have a fitted effect of over 70% in size
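Compound inhibition of the preformed complex between 50 nM HP1-beta and 50 nM biotinylated H3K9me3 peptide was read by AlphaScreen. Buffer was PBS pH 7.4 with 0.01% Tween-20. Incubations ran 30 min at room temperature, with 10 ug/mL donor/acceptor beads.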
BAZ2B inh: blocks human BAZ2B | hit rate 4.4% among 360,000 | Q9UIF8 | AlphaScreen BAZ2B-H3K14Ac peptide displacement | Potency, µM (series often up to 114 µM), for the others: top-dose activity change, negative = inhibition, most hits filed as inhibitors; also: % is scaled to controls: 0 for no effect and ±100 for the full control effect; nearly all actives have a fitted effect of over 60% in size
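AlphaScreen displacement: compounds (up to 110uM) incubated 30 min at room temperature with a preformed 50 nM BAZ2B/50 nM biotinylated H3K14Ac peptide complex in PBS pH 7.4 with Tween-20. Donor and acceptor beads at 10 ug/mL final added, 20 min light-protected before reading.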
G9a inh: inhibitors of human histone lysine methyltransferase G9a; G9a H3K9 monomethylation, AlphaScreen, 2 h; hit rate 8.8% among 350,000; Q96KQ7; Potency, µM (doses to about 102 µM), for inactives: top-dose activity, negative = inhibition, usual class: inhibitors; also: % is scaled to controls: 0 for no effect and ±100 for the full control effect; nearly all actives have a fitted effect of over 75% in size
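G9a (20 nM) preincubated 15 min RT with compounds, then 500 nM biotinylated H3K9 peptide and 20 uM SAM added; 2 h RT reaction. Monomethyl-H3K9 product detected by AlphaScreen with anti-H3K9me1 antibody, streptavidin donor and anti-rabbit IgG acceptor beads.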
JMJD2A Tudor: JMJD2A Tudor domain (human) inhibition. O75164. AlphaScreen JMJD2A-Tudor / H3K4me3 peptide binding. Potency, µM (titrated, usually from 114 µM), inactives show at the top dose activity change, negative = inhibition, actives largely listed as inhibitors. hit rate 4.4% among 390,000. AID 504339; also: % is scaled to controls: 0 for no effect and ±100 for the full control effect; nearly all actives have a fitted effect of over 50% in size
Target sequence (O75164 whole entry, looked up, the tested form may be a part): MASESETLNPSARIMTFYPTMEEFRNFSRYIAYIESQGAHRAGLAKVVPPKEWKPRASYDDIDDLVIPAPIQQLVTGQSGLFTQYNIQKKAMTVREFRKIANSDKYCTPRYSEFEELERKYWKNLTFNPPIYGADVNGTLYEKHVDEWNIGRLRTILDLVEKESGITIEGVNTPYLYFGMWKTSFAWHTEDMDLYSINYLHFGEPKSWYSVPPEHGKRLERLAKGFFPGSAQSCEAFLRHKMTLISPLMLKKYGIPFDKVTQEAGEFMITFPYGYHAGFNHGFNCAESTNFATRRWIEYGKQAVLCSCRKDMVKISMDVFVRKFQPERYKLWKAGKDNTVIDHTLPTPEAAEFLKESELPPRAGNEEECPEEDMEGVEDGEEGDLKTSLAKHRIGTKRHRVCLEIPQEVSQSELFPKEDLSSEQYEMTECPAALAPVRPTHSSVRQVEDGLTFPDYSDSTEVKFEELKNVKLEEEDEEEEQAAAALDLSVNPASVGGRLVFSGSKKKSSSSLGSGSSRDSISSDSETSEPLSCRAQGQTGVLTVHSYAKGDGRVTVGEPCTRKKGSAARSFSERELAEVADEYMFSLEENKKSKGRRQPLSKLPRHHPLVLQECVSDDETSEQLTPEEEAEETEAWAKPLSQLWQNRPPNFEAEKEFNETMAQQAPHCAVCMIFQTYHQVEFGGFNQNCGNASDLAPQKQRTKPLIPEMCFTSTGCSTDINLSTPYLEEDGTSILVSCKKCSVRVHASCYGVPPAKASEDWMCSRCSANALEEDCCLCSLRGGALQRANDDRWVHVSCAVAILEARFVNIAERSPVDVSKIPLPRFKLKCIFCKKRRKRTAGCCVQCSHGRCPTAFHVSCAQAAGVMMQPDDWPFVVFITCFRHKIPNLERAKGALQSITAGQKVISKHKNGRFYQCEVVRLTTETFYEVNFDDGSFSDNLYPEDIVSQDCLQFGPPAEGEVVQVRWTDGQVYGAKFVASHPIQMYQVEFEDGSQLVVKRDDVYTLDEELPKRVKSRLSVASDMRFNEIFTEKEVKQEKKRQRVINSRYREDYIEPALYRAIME
L3MBTL1 inh: blocks human L3MBTL1; Q9Y468; AlphaScreen L3MBTL1–H3K9me1 peptide binding; Potency, µM (doses to about 57.1 µM), without a hit: at the highest dose activity, negative = inhibition, hits mostly inhibitors; hit rate 0.66% among 230,000; AID 485360; also: % is scaled to controls: 0 for no effect and ±100 for the full control effect; nearly all actives have a fitted effect of over 60% in size
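First, the protein-peptide complex forms for 30 min at room temperature (L3MBTL1 50 nM, biotinylated H3K9me1 peptide 75 nM). Next, compounds are pin-transferred and incubated 30 min. Finally, AlphaScreen beads are added and read after 30 min.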
Starred values were filed as active, the others as inactive; ? = inconclusive; . = no result shown; [ ] = dose if it differs, or a comment. Calls follow the shape of the dose curve; as a rule, active = well fitted inhibition curve with a large enough effect; inconclusive = small, poorly fitted or top-dose-only effect; inactive = no such curve, though single readings can be large or run the other way. Potency is read from the fitted curve at half-maximal effect.

SMILES	HP1b chromo inh	BAZ2B inh	G9a inh	JMJD2A Tudor	L3MBTL1 inh
COc1ccccc1C(=O)NNC(=O)c1ccc(NS(=O)(=O)c2cccs2)cc1	37.6%	-19.6%	3.0%	-2.8%	.
CC(=O)Nc1ccc(NC(=O)C(Sc2ccccc2)c2ccccc2)cc1 (centres undefined)	12.1%	-1.0%	-10.6%[12.7 µM]	-9.9%	4.8%
Cc1cc(C)nc(Nc2cccc3ccccc23)n1	21.2%	-11.6%	.	-7.8%	.
FC(F)(F)C(F)(F)C(F)(F)C(F)(F)C(F)(F)C(F)(F)C(F)(F)C(F)(F)Br	.	.	12.9%[59 µM]	.	.
Cc1noc(C)c1-c1nccc(NC2CC2)n1	.	.	4.4%[0.501 µM]	.	.
COc1ccc(CCNCC(O)COc2cccc(Br)c2)cc1OC (centres undefined)	?	50.1µM*	.	1µM*	.
Cc1cc(Nc2ccc3c(c2)OCCO3)c2ccccc2n1	-7.1%	-8.0%	?	-20.1%	-1.1%
O=C(COc1coc(CN2CCc3ccccc3C2)cc1=O)Nc1ccc(Cl)cc1	28.8%	-18.1%	-10.1%[0.501 µM]	-26.0%	-7.8%
COc1ccc(NS(=O)(=O)c2ccc3[nH]c4c(c3c2)CCCC4)c(OC)c1	-31.5%	?	10µM*	?	.
COc1ccc(NC(=S)NCc2ccc(S(N)(=O)=O)cc2)c(OC)c1	-11.3%	4.6%	7.08µM*	-4.3%	6.8%
COc1ccc(C2OCC(C)([N+](=O)[O-])CO2)cc1 (centres undefined)	11.8%	.	.	-14.4%	.
O=C(NC(C(=O)N/N=C/c1cccc2ccccc12)c1n[nH]c(=O)c2ccccc12)c1ccccc1 (centres undefined)	-1.9%	-35.4%	-18.4%	-22.6%	-21.4%
Cc1ccc(NC(=S)N(C)N)cc1Cl	59.0%	?	31.6µM*	2.8%	3.3%
Cc1csc(N(C)C(=O)CSc2nnc(COc3cccc4ccccc34)o2)n1	40.3%	-6.3%	10µM*	-15.7%	-14.6%[11.4 µM]
Cc1cccc(Nc2nnc(-c3ccc(N4CCOCC4)c([N+](=O)[O-])c3)c3ccccc23)c1	4.1%	?	10µM*	?	-28.8%
Cc1csc2nc(-c3ccc(NS(=O)(=O)c4cc(F)ccc4F)cc3)cn12	-0.5%[57 µM]	?	-39.5%[59 µM]	?	.
CCN1CCN(c2cc(C)c3cc(NC(=S)N(CC)CC)ccc3n2)CC1	0.9%[57 µM]	?	35.5µM*	?	.
CC1NC(C(=O)O)Cc2c1[nH]c1ccccc21 (centres undefined)	.	.	34.8%[59 µM]	.	.
Cc1csc(=O)n1CCC(=O)OCC(=O)Nc1ncc(Cl)cc1Cl	-20.4%	?	44.7µM*	-19.3%	-12.2%
CC1=C(C(=O)OC2CCCC2)C(c2cccc(Cl)c2Cl)CC(=O)N1 (centres undefined)	29.8%	-1.3%	-3.8%[59 µM]	-6.2%	.
O=S(=O)(c1ccc(F)cc1)N1CCC(N2CCCCCC2)CC1	?	?	?	?	1.3%
Cc1cccc(C)c1OCC(=O)N(Cc1ccc(Cl)cc1)CC1CCCO1 (centres undefined)	53.6%	42.1%	15.8%[59 µM]	11.9%	.
CC(C)C[C@@H](/C=C/S(C)(=O)=O)NC(=O)[C@H](CC(C)C)NC(=O)[C@H](CC(C)C)NC(=O)OCc1ccccc1	.	.	36.3%[59 µM]	.	.
Cc1cccc(OCCCCn2nnc3sc4c(c3c2=O)CCC(C)C4)c1 (centres undefined)	60.7%	?	?	70.8µM*	.
CCCCn1c(=O)[nH]c(=O)c2c1nc(Cn1ncc(Cl)c(Cl)c1=O)n2CCC	-26.9%[57 µM]	3.4%	35.5µM*	?	.
SMILES	HP1b chromo inh	BAZ2B inh	G9a inh	JMJD2A Tudor	L3MBTL1 inh
Cc1cc(C(=O)N/N=C/c2cc(Br)cc([N+](=O)[O-])c2O)c2ccccc2n1	?	50.1µM*	?	?	?
CCn1c(C)cc(/C=C2\NC(=O)N(Cc3ccc(Cl)cc3)C2=O)c1C	-16.6%	-9.9%	-0.4%	-32.1%	-15.7%
Cc1cc(NC(=O)c2ccc(S(=O)(=O)N(C)C)cc2)n(-c2ccccn2)n1	23.7%	-1.4%	3.3%[0.0925 µM]	-4.0%	2.5%
CN1CCN(c2ccc([N+](=O)[O-])c(-n3nc(-c4ccccc4)c4ccccc4c3=O)c2)CC1	-46.6%	35.5µM*	44.7µM*	39.8µM*	-11.2%
CC(NCc1ccc2c(c1)n(C)c(=O)n2C)c1ccccc1 (centres undefined)	5.3%	-4.2%	-6.9%[59 µM]	-29.2%	.
Cc1cc(C)cc(NS(=O)(=O)c2cc(C(=O)NCc3ccccn3)ccc2Cl)c1	26.8%	-29.8%	45.3%[59 µM]	-10.6%	-2.3%
COc1ccc(Nc2nc(NC(C)(C)C)nc(N3CCCC3)n2)c(OC)c1	?	35.5µM*	39.8µM*	28.2µM*	.
Cc1cc(C)n(CCNC(=O)CC2C(=O)NCCN2Cc2ccccc2C(F)(F)F)n1 (centres undefined)	-25.8%	-1.3%	44.7µM*	-21.1%	2.4%
Cc1ccc(C)n1-c1sccc1C(=O)O	?	17.8µM*	12.6µM*	?	.
Cc1cc(/C=N/N2CCN(C)CC2)c(C)n1-c1ccc(Cl)cc1	?	?	44.7µM*	50.1µM*	?
COc1ccc(-c2nc3ccccc3nc2-c2ccc(OC)c(OC)c2)cc1OC	113.8%	19.4%	20µM*	40.1%	7.3%
N#CC1(NC(=O)CSc2nnc(-c3ccccc3F)o2)CCCCC1	-20.6%	-0.6%	39.8µM*	-9.2%	-5.3%
COc1ccc(-c2nc3ccc(C)cn3c2NCc2ccccc2)cc1SC1CCCCC1	34.1%	50.1µM*	2.2%[2.33 µM]	79.4µM*	-12.5%
CCOc1ccc(Nc2nc(N3CCCC3)nc(N3CCN(c4ccc(OC)cc4)CC3)n2)cc1	-2.4%	-35.1%	?	-13.0%	.
CCOC(=O)c1ccc2ncc(C(=O)OCC)c(Nc3ccc(N4CCOCC4)cc3)c2c1	?	14.1µM*	?	39.8µM*	?
COc1ccc(Oc2cc(Cl)nc(N)n2)cc1	36.3%	-19.3%	50.1µM*	-5.4%	2.1%
COC(=O)CN1C(=S)N(c2ccc(OC)cc2)C(=O)/C1=C/c1ccc(OC)cc1	6.6%	-35.5%	-10.6%[12.7 µM]	-32.9%	-2.7%
CCOc1ccc(NC(=O)NCCn2nnc3cc(S(=O)(=O)N(C)C)ccc32)cc1	32.1%	-0.8%	27.6%[59 µM]	0.7%	.
O=C(O)c1cccc(N/N=C/c2cn(-c3ccccc3)nc2-c2cccs2)c1	-2.4%	?	35.5µM*	?	-27.4%
COCCn1c(=S)[nH]c2cc(OC)c(OC)cc2c1=O	19.0%	-7.4%	?	89.1µM*	9.1%
COc1ccc(-c2nnc(SCC(=O)Nc3cc(OC)ccc3OC)nc2-c2ccc(OC)cc2)cc1	4.5%	7.94µM*	-36.1%[59 µM]	?	.
Cc1ccc(Cn2cnc3c(oc4ccccc43)c2=O)cc1	19.8%	-9.4%	-4.2%[59 µM]	-17.8%	.
Cn1c(=O)c(-c2ccc(F)cc2)nc2cnc(Nc3ccccc3)nc21	.	.	6.6%[0.501 µM]	.	.
CC(NCc1ccc2c(c1)OCO2)C(=O)NC1CCCCC1 (centres undefined)	10.5%	-17.2%	8.9%	?	-1.0%
COc1ccc(-n2c(N)c(C(=O)NCc3cccnc3)sc2=S)cc1	17.8%	-3.2%	9.3%	2.6%	.
COc1cccc(CN2CCC(C(=O)N3CCN(Cc4ccc5c(c4)OCO5)CC3)CC2)c1OC	?	-13.2%	1.2%	3.16µM*	.

Source: PubChem BioAssay (National Center for Advancing Translational Sciences (NCATS))
